# Inconclusive results are not listed. Unmarked numbers belong to inactive results. The source made the active and inactive calls. Calls come from the whole dose curve; as a rule, active = well fitted inhibition curve with a large enough effect; inconclusive = small, poorly fitted or top-dose-only effect; inactive = flat fitted curve, though single readings scatter.
# Biological target: RecQ-like DNA helicase BLM (Homo sapiens) (UniProt P54132)
# Assay: qHTS for Inhibitors of Bloom's syndrome helicase (BLM): Helicase ATPase Orthogonal Confirmatory Assay for SAR
# Conditions: purified BLM helicase ATPase activity assay; series mostly up to 57.1 µM; activity change, negative = inhibition: at the top concentration
# Procedure, shortened: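 Purified BLM (2 nM) in Tris-HCl pH 8.0 with MgCl2, DTT, Tween-20, preincubated 15 min with compound. Reaction with 200 nM ssDNA and 100 uM ATP ran 15 min; ADP-Glo luminescence, four-parameter Hill fit.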
# RecQ-like DNA helicase BLM (Homo sapiens), sequence (P54132 whole entry, looked up): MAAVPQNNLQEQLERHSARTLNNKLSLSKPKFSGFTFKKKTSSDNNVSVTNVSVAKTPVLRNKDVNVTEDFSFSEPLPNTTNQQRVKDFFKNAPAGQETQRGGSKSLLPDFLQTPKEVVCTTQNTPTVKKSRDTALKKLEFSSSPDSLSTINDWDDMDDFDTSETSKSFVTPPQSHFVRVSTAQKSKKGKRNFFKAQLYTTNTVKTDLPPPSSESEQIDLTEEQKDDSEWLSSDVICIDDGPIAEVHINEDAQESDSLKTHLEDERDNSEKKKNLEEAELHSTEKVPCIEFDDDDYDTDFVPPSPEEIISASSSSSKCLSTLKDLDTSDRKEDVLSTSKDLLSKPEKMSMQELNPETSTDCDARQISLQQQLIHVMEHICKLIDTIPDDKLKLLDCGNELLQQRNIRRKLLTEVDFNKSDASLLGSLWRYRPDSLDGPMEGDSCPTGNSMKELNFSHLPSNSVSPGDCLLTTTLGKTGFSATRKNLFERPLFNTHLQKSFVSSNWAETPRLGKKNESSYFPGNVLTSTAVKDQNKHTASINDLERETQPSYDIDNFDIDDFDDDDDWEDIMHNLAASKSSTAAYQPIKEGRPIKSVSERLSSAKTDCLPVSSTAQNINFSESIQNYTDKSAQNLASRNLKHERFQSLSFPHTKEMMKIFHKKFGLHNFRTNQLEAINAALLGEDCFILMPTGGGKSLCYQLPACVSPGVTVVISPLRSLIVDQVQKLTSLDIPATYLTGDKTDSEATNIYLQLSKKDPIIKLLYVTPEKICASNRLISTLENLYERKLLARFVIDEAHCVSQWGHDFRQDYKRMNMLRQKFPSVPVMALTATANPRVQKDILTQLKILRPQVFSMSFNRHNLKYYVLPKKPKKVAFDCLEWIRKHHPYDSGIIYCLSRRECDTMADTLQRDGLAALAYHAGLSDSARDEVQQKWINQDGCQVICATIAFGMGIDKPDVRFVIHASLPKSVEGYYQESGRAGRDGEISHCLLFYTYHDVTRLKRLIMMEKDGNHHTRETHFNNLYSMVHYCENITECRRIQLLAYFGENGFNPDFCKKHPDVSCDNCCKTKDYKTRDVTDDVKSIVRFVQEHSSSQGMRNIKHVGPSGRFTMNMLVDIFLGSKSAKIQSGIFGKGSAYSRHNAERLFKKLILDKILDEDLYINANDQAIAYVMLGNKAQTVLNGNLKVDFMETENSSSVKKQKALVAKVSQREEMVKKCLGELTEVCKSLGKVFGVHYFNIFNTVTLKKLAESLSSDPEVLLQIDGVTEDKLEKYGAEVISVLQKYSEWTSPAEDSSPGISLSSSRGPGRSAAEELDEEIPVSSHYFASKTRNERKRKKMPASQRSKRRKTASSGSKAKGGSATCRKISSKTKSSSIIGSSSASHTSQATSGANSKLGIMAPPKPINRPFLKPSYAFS
Compound,"activity change, negative = inhibition [%]",Potency
Cc1cc(NC(=O)Nc2nnc(-c3ccncc3)s2)ccc1F,-25.5,
O=C(Nc1ccc(Oc2ccccc2)cc1)Nc1nnc(-c2ccncc2)s1,-13.1,
O=C(Nc1ccc(-c2ccccc2)cc1)Nc1nnc(-c2ccncc2)s1,-9.6,
O=C(Nc1ccc(-n2cncn2)c(C(F)(F)F)c1)Nc1nnc(-c2ccncc2)s1,,20.4 µM (active)
O=C(Nc1ccc2sccc2c1)Nc1nnc(-c2cccnc2)s1,-29,
O=C(Nc1ccc(Cl)c(C(F)(F)F)c1)Nc1nnc(-c2ccncc2)s1,2.12,
O=C(Nc1ccc(F)c(C(F)(F)F)c1)Nc1nnc(C2CCCCC2)s1,-2.56,
Cc1cc(C)c(-c2nnc(NC(=O)Nc3ccc4ccccc4c3)s2)c(C)c1,-10.3,
c1ccc2[nH]c(Nc3nnc(-c4ccncc4)s3)nc2c1,-3.35,
O=C(Nc1ccc(Cl)c(Cl)c1)Nc1nnc(-c2ccncc2)o1,15.6,
O=C(Nc1ccc(F)c(C(F)(F)F)c1)Nc1nnc(-c2ccncc2)s1,-21.6,
Cc1cc(NC(=O)Nc2nnc(-c3ccncc3)s2)ccc1C#N,,1.29 µM (active)
O=c1c(Nc2ccc(F)c(C(F)(F)F)c2)c(Nc2nnc(-c3ccncc3)s2)c1=O,-11.3,
O=C(Nc1ccc(Cl)nc1)Nc1nnc(-c2ccncc2)s1,,1.62 µM (active)
O=C(Nc1ccc(Cl)c(Cl)c1)N1CCN(c2ccncc2)CC1,5.13,
O=C(Nc1nnc(-c2ccncc2)s1)Nc1cc(C(F)(F)F)ccc1F,8.53,
O=C(Nc1ccc(Cl)c(Cl)c1)Nc1nnc(-c2ccncc2)s1,,6.46 µM (active)
Nc1cc(NC(=O)Nc2nnc(-c3ccncc3)s2)ccc1Cl,,20.4 µM (active)
O=C(Nc1cccc(C(=O)O)c1)Nc1nnc(-c2ccncc2)s1,-3.61,
O=C(NCc1ccccc1)Nc1nnc(-c2ccncc2)s1,15.1,
CCCCCCNC(=O)Nc1nnc(-c2ccncc2)s1,11.1,
O=C(Nc1ccc(F)c(C(F)(F)F)c1)Nc1ccc(-c2ccncc2)s1,-4.77,
N#Cc1cc(NC(=O)Nc2nnc(-c3ccncc3)s2)ccc1-c1ccc[nH]1,,7.25 µM (active)
O=C(Nc1ccc(Cl)c([N+](=O)[O-])c1)Nc1nnc(C2CCCCC2)s1,-4.88,
